Results: PubChem BioAssay AID743279 (National Center for Advancing Translational Sciences (NCATS), 2014)
The campaign covered roughly 360,000 compounds. About 17,000 (4.7%) were called active. Roughly 5% stayed inconclusive and do not appear here. The entries come from a sample that favours actives as a whole. Unmarked numbers belong to inactive results. Cut-off read from the data, not from the text of the source: active = activity change below about -50%; inconclusive = mostly about -30% to -49%; inactive = weaker than that.

Test: qHTS for Inhibitors of Inflammasome Signaling: IL-1-beta AlphaLISA Primary Screen
Settings: THP-1 LPS/ATP IL-1B secretion, 16 h; at 57.5 µM, stronger effect = lower value
Procedure, shortened: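 Secreted IL-1B measured by AlphaLISA bead assay after 16 h compound exposure of THP-1 cells; compounds (final up to 57.5 uM) added 1 h before LPS (250 ng/mL) and ATP (1.25 mM) stimulation; lower signal means less secretion.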
% is set by controls: 0 for no effect and ±100 for the full control effect.

Which activity change does the source give for `O=C(N[C@H]1CC[C@H](CC(=O)N2CCCCC2)O[C@@H]1CO)c1cccc(F)c1` here?
Its activity change is 34.1%.

Which activity change does the source give for `COc1ccc(-c2nnc(SCC(=O)c3ccco3)n2-c2ccccc2)cc1` here?
The activity change was -3.17%.

With `CN(C(=O)c1cccc(NC(=O)Cc2ccc(NC(=O)C3CCN(C(=O)C4CCCCC4)CC3)cc2)c1)C1CCC1` as the compound, how does the activity change read?
The activity change was -1.34%.

With `COC(=O)C1(C(=O)OC)C[C@H](c2ccccc2)N(Cc2ccccc2OC)[C@@H]1c1ccccc1` as the compound, how does the activity change read?
The activity change was 12.2%.

For `CCN1CN(Cc2ccccc2)CNC1=S`, which activity change is on record?
Its activity change is 0.299%.

With `CC1CCN(C(=O)c2ccc(S(=O)(=O)Cc3cc(F)ccc3F)c([N+](=O)[O-])c2)CC1` as the compound, how does the activity change read?
Its activity change is -96.6% (active).

With `CCC1OC(C2CC2)CC2=C1C(=O)OC(C)(C)O2` (centres undefined) as the compound, how does the activity change read?
The activity change was 29.6%.

Which activity change does the source give for `N#Cc1nc(Cc2cccc3ccccc23)oc1NCc1ccc2c(c1)OCO2` here?
Its activity change is -53.4% (active).

With `O=C(CSCc1ccccc1)Nc1ccccc1` as the compound, how does the activity change read?
Its activity change is 0.36%.

With `Cc1cccc(-c2cnc(C(O)c3cc(C)cc(C)c3)[nH]2)c1` (centres undefined) as the compound, how does the activity change read?
The activity change was -1.76%.

For `c1ccc(-c2nnc(N3CCOCC3)c3ccccc23)cc1`, which activity change is on record?
Its activity change is -6.84%.

For `Cc1cccc(C)c1NC(=O)CN1CCN(c2ccc(F)cc2)CC1`, which activity change is on record?
The activity change was 21.6%.

For `CC(C)c1ccc(C=NNc2ccc([N+](=O)[O-])cn2)cc1`, which activity change is on record?
The activity change was 20.1%.

For `Cc1ccc(CN(C(=O)c2sc3ccccc3c2Cl)C2CCS(=O)(=O)C2)cc1` (centres undefined), which activity change is on record?
The activity change was -2.89%.

With `O=Cc1cn(CCOc2ccc(F)cc2)c2ccccc12` as the compound, how does the activity change read?
Its activity change is -5.47%.

Which activity change does the source give for `Cc1ccc(C(=O)OCC(=O)NC2CCCCCCC2)cc1C` here?
The activity change was 8.07%.

Which activity change does the source give for `COc1cc(OC)cc(C(=O)NCCSCc2ccc(Cl)cc2)c1` here?
The activity change was 0.652%.

For `COC(=O)c1ccc(NCc2cc(O)ccc2O)cc1`, which activity change is on record?
Its activity change is -110% (active).

With `O=C(OC(C(=O)NC1CCCC1)c1ccc(F)cc1)c1ccno1` (centres undefined) as the compound, how does the activity change read?
Its activity change is -4.45%.

With `CC(=O)OC[C@@H]1CN(Cc2ccccc2)C[C@H](n2cnc3c(NCc4ccco4)ncnc32)O1` as the compound, how does the activity change read?
The activity change was 16.4%.

Which activity change does the source give for `O=C(NCc1cccnc1)c1cc(C2CCCCN2C(=O)CCc2ccccc2)on1` (centres undefined) here?
Its activity change is 19.3%.

Which activity change does the source give for `CC(C)(C)c1ccc(/C=C/C(=O)Nc2ncccn2)cc1` here?
The activity change was 0%.

With `CCCOc1ccc(C(=O)C(CCC(CNCC)C(=O)c2ccc(OCCC)cc2)CNCC)cc1` (centres undefined) as the compound, how does the activity change read?
Its activity change is -94% (active).

Which activity change does the source give for `CC(=O)OCCN(CCCn1c(-c2ccncc2)nc2ccccc21)c1nc(-c2ccc(C)cc2)cs1` here?
The activity change was 14.2%.

With `O=C(c1c(Cl)cccc1Cl)N1CCN(c2cccc3[nH]ccc23)CC1` as the compound, how does the activity change read?
The activity change was -73.5% (active).

Which activity change does the source give for `Cc1ccccc1Nc1nc(-c2cccnc2)cs1` here?
The activity change was -83.1% (active).

For `Cc1cccc(NC(=O)c2nc[nH]c2C(=O)NCC(=O)OCc2ccccc2)c1`, which activity change is on record?
The activity change was 5.22%.

With `CCOc1ccc(S(=O)(=O)NCC2CCCO2)cc1` (centres undefined) as the compound, how does the activity change read?
Its activity change is 6.01%.

For `CCOC(=O)C1CCN(C(=O)c2ccc3c(=O)n4nc(Nc5ccccc5CC)sc4nc3c2)CC1`, which activity change is on record?
Its activity change is -8.29%.

For `Cc1cccc(C)c1-n1nnnc1C(CCc1ccccc1)N1CCN(C/C=C/c2ccccc2)CC1` (centres undefined), which activity change is on record?
The activity change was -7.14%.

Which activity change does the source give for `COc1ccc(C(=O)Nc2ccccc2C(=O)N2CCN(c3ccccc3)CC2)cc1` here?
Its activity change is 0%.

For `C/C(=C\C(=O)c1ccccc1)Nc1cccc(O)c1`, which activity change is on record?
The activity change was -52.1% (active).

Which activity change does the source give for `O=C(CCN1CCc2ccccc2C(O)(c2ccccc2)C1)c1ccc2c(c1)OCCO2` (centres undefined) here?
Its activity change is -101% (active).

For `Cc1nc(N)sc1-c1ccccc1`, which activity change is on record?
Its activity change is -26.3%.

Which activity change does the source give for `CCCC(=O)N1CCC1(C)C(=O)Nc1ccc(-n2cncn2)cc1` (centres undefined) here?
The activity change was 0.196%.

With `Cc1cc2c(cc1C)N1C(=O)c3cc4ccccc4cc3NC(=O)C1C(=O)N2` (centres undefined) as the compound, how does the activity change read?
The activity change was 0%.

Which activity change does the source give for `Cc1[nH]c(=O)c(C(=O)/C=C/c2ccccc2)c2c1CCCC2` here?
The activity change was -98.3% (active).

Which activity change does the source give for `CCOc1cc(C(C(=O)NCC2CCCO2)N(C(=O)Cn2nnc3ccccc32)c2cccc(OC)c2)ccc1O` (centres undefined) here?
Its activity change is -7.04%.

Which activity change does the source give for `COc1cccc(NC(=O)CN(C)C(=O)CSCc2nc3scc(-c4cccs4)c3c(=O)[nH]2)c1` here?
Its activity change is -57.4% (active).

Which activity change does the source give for `N#Cc1c(-c2cccs2)nc(SCC(=O)c2ccc(Br)cc2)[nH]c1=O` here?
The activity change was 13.2%.

For `CC(=O)Nc1cccc(Nc2ccc(C#N)cc2)c1`, which activity change is on record?
The activity change was -18.3%.

Which activity change does the source give for `O=c1[nH][nH]c2c1[C@H](c1ccc(Cl)cc1)O[C@H](CCc1ccccc1)C2` here?
The activity change was -5.73%.

Which activity change does the source give for `COc1ccc(-c2cc(NC=O)c3ncc(-c4ccccc4)n3c2)cc1OC` here?
The activity change was -59.3% (active).

For `N#Cc1c(N)n(CCOC(=O)c2ccc(Cl)cc2)c2nc3ccccc3nc12`, which activity change is on record?
The activity change was -16.3%.

With `CCOC(=O)N1CCN(C(c2ccnc3ccccc23)c2nnnn2-c2c(C)cccc2C)CC1` (centres undefined) as the compound, how does the activity change read?
Its activity change is -14.1%.

With `CCN(Cc1ccncc1)C(=S)Nc1ccccc1C` as the compound, how does the activity change read?
The activity change was 9.34%.

Which activity change does the source give for `CCOC(=O)C(C(=O)c1ccccc1)C(c1ccccc1)c1nccc2ccccc12` (centres undefined) here?
Its activity change is 11.3%.

With `Clc1cccc(Cc2c(-c3cccc(Cl)c3)nc3ccc(Cl)cn23)c1` as the compound, how does the activity change read?
The activity change was 64.9%.

With `O=C1C=C(c2ccc(Cl)cc2)C(=O)N1Nc1ccccc1` as the compound, how does the activity change read?
The activity change was -76.1% (active).

For `CCNC(=O)CCc1nc(-c2ccc(C(C)(C)C)cc2)no1`, which activity change is on record?
The activity change was -3.31%.

With `O=C(NCC(=O)N1CCN(c2ccccc2F)CC1)c1cccs1` as the compound, how does the activity change read?
The activity change was 16.6%.

Which activity change does the source give for `COc1ccc(-c2nnc(SC(C)C(=O)NC3CC3)o2)cc1` (centres undefined) here?
The activity change was -5.66%.

For `O=C(c1ccc(N2CCCC2=O)cc1)N1CCN(c2ccc(C(F)(F)F)cc2[N+](=O)[O-])CC1`, which activity change is on record?
Its activity change is -8.61%.

Which activity change does the source give for `O=C(CSC1=NCCS1)Nc1nc(-c2ccccc2)cs1` here?
The activity change was -4.52%.

Which activity change does the source give for `O=C(O)CC1=C(Nc2ccccc2)C(=O)N(c2ccccc2)C1c1ccc(Cl)cc1` (centres undefined) here?
The activity change was 0%.

With `c1cnc(NC2C3CC4CC(C3)CC2C4)nc1` (centres undefined) as the compound, how does the activity change read?
Its activity change is 16.6%.

For `Cc1cccc(NC(=O)c2ccc([N+](=O)[O-])o2)c1`, which activity change is on record?
The activity change was -102% (active).

For `COCCn1cnnc1SCC(=O)Nc1cccc(S(=O)(=O)N2CCCCC2)c1`, which activity change is on record?
The activity change was 5.3%.

With `O=C(c1ccc(C(F)(F)F)cc1)N1CCC(=O)N([C@H](COCc2ccccc2)Cc2ccccc2)CC1` as the compound, how does the activity change read?
The activity change was -29.6%.
